This note sets out measurements from PubChem BioAssay AID1347416 (National Center for Advancing Translational Sciences (NCATS), 2020).

Out of some 4,100 compounds screened, about 1,600 (39%) were called active. Another 25% or so got no clear call; they are omitted. Some of the results follow. Values without a mark were called inactive. Calls follow the shape of the dose curve; as a rule, active = well fitted inhibition curve with a large enough effect; inconclusive = small, poorly fitted or top-dose-only effect; inactive = no such curve, though single readings can be large or run the other way.
% is scaled to controls: 0 for no effect and ±100 for the full control effect; potency is read from the fitted curve at half-maximal effect.

A short description of the test: qHTS Validation assay for Inhibitors of Plasmodium falciparum Dd2 growth in vitro. Also: nearly all actives have a fitted effect of over 70% in size. To be noted: P. falciparum Dd2 in RBCs, SYBR Green growth, 72 h; series mostly up to 28.7 µM; activity change, negative = inhibition: at the top concentration. An outline of the steps: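 P. falciparum Dd2-infected red blood cells (2.5% hematocrit, 0.3% parasitemia) grown 72 h at 37 °C under 5% O2 with compounds in a titration, 29 uM to 0.5 nM final. Growth read as SYBR Green-1 fluorescence after ~16 h lysis; artesunate 300 nM as positive control.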
For `COc1ccc(-c2cnc3[nH]cc(CC(=O)NCc4cccnc4)c3c2)cn1`, the Potency was 6.85 µM (active).
Consider `O=C(c1ccco1)N1CCCN(c2cc(-c3ccc(Br)cc3)[nH]n2)CC1`, for which the “activity change, negative = inhibition” value was 6.44%.
Take `CC1CCN(C(=O)CSc2nc(-c3ccc(C(C)C)cc3)no2)CC1`: the Potency was 1.19 µM (active).
On the same count and under the same terms, the same measure for `Fc1ccc(N2CCCN(CC3[C@H]4CNC[C@@H]34)CC2)cc1` (some centres undefined): 8.41 µM (active).
For `CC(=O)Nc1cccc(-c2ncc3c(n2)OCCN(Cc2ccccc2)C3=O)c1`, the “activity change, negative = inhibition” value is -29.5% [at 43.1 µM].
Take `O=C1CCC2(CCCO2)CCN1Cc1ccccc1` (centres undefined): the “activity change, negative = inhibition” value was 44%.
Consider `CC(C)(C)n1nnnc1C(c1cc2cc3c(cc2[nH]c1=O)OCO3)N1CCN(c2ccccc2)CC1` (centres undefined), for which the Potency is 7.5 µM (active).
In the case of `O=S(=O)(c1ccc(Cl)cc1)N1CCN(C(=S)NCC2CCCO2)CC1` (centres undefined), the Potency is 1.88 µM (active).
`CN(C)CC(CCC(CN(C)C)C(O)(c1ccccc1)c1ccccc1)C(O)(c1ccccc1)c1ccccc1` (centres undefined): the Potency was 2.11 µM (active).
Turning to `CCOc1cc(C2c3c(-c4ccccc4O)n[nH]c3C(=O)N2Cc2cccnc2)ccc1O` (centres undefined), the “activity change, negative = inhibition” value is 0.886%.
Turning to `Cc1cc(Nc2ccc(C)c(C)c2)n2nc(C)nc2n1`, the Potency is 4.73 µM (active).
On to `CCOc1ccccc1CN1CCC2(CCN(C(=O)OC)CC2)Oc2ccccc21`, for which the “activity change, negative = inhibition” value was 9.84%.
Take `CCCC1=Nc2cc(C(=O)NCCCN3CCCCC3CC)ccc2Sc2ccc(C)cc21` (centres undefined): the Potency is 9.44 µM (active).
For `COc1ccc(C2c3ccc(O)cc3Oc3ncn4nc(-c5ccncc5)nc4c32)cc1OC` (centres undefined), the Potency is 15 µM (active).
`CCn1ncc(Br)c1C(=O)Nc1sc2c(c1C(N)=O)CCC2`: the “activity change, negative = inhibition” value was 23.8%.
Consider `Cc1ccc(C(=O)Nc2sc3c(c2C(=O)O)CCCCC3)o1`, for which the “activity change, negative = inhibition” value was 3.56%.
Regarding `CCOc1ccccc1C(=O)N1CCN(C(=O)c2nnn3c2COC(c2ccccc2)C3)CC1` (centres undefined), the Potency was 16.8 µM (active).
As for `O=c1cc(-c2ccncc2)oc2c(-c3ccccc3O)nccc12`, the “activity change, negative = inhibition” value was -21.3% [at 43.1 µM].
Same read-out and setting: to `O=c1cc(-c2ccncc2)oc2c(-c3cccc(CO)c3)nccc12` belongs -23% [at 43.1 µM].
On to `O=c1c2ccccc2nc(/C=C/c2cc(Br)ccc2O)n1CCCO`, for which the Potency is 9.44 µM (active).
Turning to `O=C1CCN(S(=O)(=O)c2ccccc2)CCCC(C(=O)NCCc2cccnc2)CCN1` (centres undefined), the “activity change, negative = inhibition” value is 5.17%.
With `CCOC(=O)c1cc(Sc2ccccc2N)cc(C(=O)OCC)n1`, the “activity change, negative = inhibition” value was -6.23%.
With `O=C1NC(=NC2CCCC2)C2(CCN(Cc3ccc(F)cc3)C2)N1c1cc(F)cc(F)c1` (centres undefined), the Potency was 10.6 µM (active).
On the same count and under the same terms, to `CN1CCC(Nc2ncc3ncnc(Nc4ccc(F)c(Cl)c4)c3n2)CC1` belongs 10.6 µM (active).
With `Cc1ccc(Cl)cc1N1CCN(C(=O)c2cn(CC(C)C)c(=O)c3c2c2ccccc2n3C)CC1`, the Potency is 3.35 µM (active).
In the case of `Cc1ccc(Cl)cc1N1CCN(C(=O)c2ccc3c(Cl)c4c(nc3c2)CCCC4)CC1`, the “activity change, negative = inhibition” value is -6.77%.
In the case of `CC(C)c1noc(-c2cccn3c(CNC(=O)c4nccc5ccccc45)nnc23)n1`, the “activity change, negative = inhibition” value is 0%.
On to `Cc1ccccc1Oc1nc(-c2ccccn2)nc2ccccc12`, for which the Potency was 6.68 µM (active).
With `COc1cccc(CN2CCC(N3CC(OCC4CC4)C34CCCCC4)CC2)n1` (centres undefined), the Potency was 4.22 µM (active).
For `COc1ccc(OC)c(S(=O)(=O)NCCc2sc(C)nc2C)c1`, the “activity change, negative = inhibition” value is -7.9%.
Consider `O=C(NCc1ccc(N2CCCC2)cc1)C1CCCN(c2cnn(Cc3ccccc3)c(=O)c2)C1` (centres undefined), for which the Potency is 10.6 µM (active).
Regarding `Cc1nc(CN2C(=O)OC3(CCN(C(=O)c4ccc(Oc5ccccc5)cc4)CC3)C2(C)c2ccccc2)cs1` (centres undefined), the Potency was 13.3 µM (active).
On to `COc1ccc(CN2CC(Oc3ccccc3C(=O)NCc3ccccc3)C2)c(OC)c1`, for which the Potency is 10.6 µM (active).
Regarding `CCN1CCN(Cc2c(O)ccc3c(=O)c(Oc4ccccc4C(C)C)c(C(F)(F)F)oc23)CC1`, the Potency was 0.596 µM (active).
`Cc1ncc2n1C(=O)N(C1CCN(Cc3ccnn3C)CC1)C2`: the “activity change, negative = inhibition” value is 41.7% [at 43.1 µM].
For `CC1=C(C(=O)Nc2ccccc2)C(c2cc(Br)ccc2F)n2ncc(C(=O)Nc3ccccc3)c2N1` (centres undefined), the Potency was 1.68 µM (active).
Take `CC(=O)Nc1ccc(CN2CCC3(CC2)CNc2ccccc2[S+](=O)([O-])N3)cc1`: the “activity change, negative = inhibition” value was 0%.
Turning to `COc1ccc(-c2nnc([C@H]3CCN(c4ncccn4)C3)o2)cc1`, the “activity change, negative = inhibition” value was 7.2% [at 43.1 µM].
On the same count and under the same terms, to `Cc1ccc(C(=O)N2[C@@H]3CC[C@H]2CC(NC(=O)c2ccncc2)C3)cc1F` (some centres undefined) belongs 0%.
Same read-out and setting: the same measure for `Cc1cc(C)c2nc(N3CCC(C(=O)N4CCCC4)CC3)sc2c1`: 15.7%; for `CCCNC(=O)N1CCCCCNC(=O)CC1c1ccccc1` (centres undefined): 3.59%.
As for `COc1cccc(CN2CCc3nc(N4CCOCC4)[nH]c(=O)c3CC2)c1OC`, the “activity change, negative = inhibition” value was 1.69%.
Take `O=C(Nc1cccc2ccccc12)O[C@@H]1CO[C@H]2[C@@H]1OC[C@@H]2n1nnnc1-c1ccc(-c2ccccc2)cc1`: the “activity change, negative = inhibition” value was 36.3%.
Take `COc1ccc(-c2noc(-c3cccn3CC(=O)N(C)c3ccc(F)cc3)n2)cc1F`: the “activity change, negative = inhibition” value was -29.9%.
`O=C(NC(=S)Nc1ccc2c(c1)OCCO2)c1ccccc1F`: the “activity change, negative = inhibition” value was 35%.
Take `CCCCNc1nc2sc3c(c2c(=O)n1-c1cccc(Cl)c1)CCN(C)C3`: the Potency was 9.44 µM (active).
With `Cc1cc(C)n(Cc2ccc(C(=O)N3CCC(c4noc(-c5cccnc5)n4)C3)o2)n1` (centres undefined), the “activity change, negative = inhibition” value was 5.3%.
As for `Oc1ccc(Nc2ccnc3cc(Cl)ccc23)cc1`, the Potency was 1.68 µM (active).
On to `O=C(NCc1ccc(F)cc1)c1c2c(nc3ccccc13)C(=O)N(C1CCCCC1)C2`, for which the “activity change, negative = inhibition” value is 0%.
